Bioassay records deposited in PubChem BioAssay by National Center for Advancing Translational Sciences (NCATS).
This is a sample that favours compounds with a hit; in the whole collection about 3.3% have one here.
PI5P4Ka inh: PI5P4K alpha (human) kinase inhibition; P48426; PI5P4Kalpha enzyme, ADP-Glo luminescence, 60 min; stronger effect = lower value; max response, %; hit rate 1.2% among 330,000; active = max response of -50% or lower; inconclusive = between -30% and -50%; inactive = -30% or higher; note: value at the top dose of about 77 µM; % is set by controls: 0 for no effect and ±100 for the full control effect
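ADP-Glo luminescence end-point read after a 60 min room-temperature kinase reaction of PI5P4Kalpha plus substrate, initiated with ATP at 5 microM final. Buffer: 0.038 M HEPES pH 7.4, EGTA, 0.1% CHAPS, 5% DMSO.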
DRD3 antagonist: D3 dopamine receptor (human) antagonism; D3R cells, DiscoveRx beta-arrestin luminescence, antagonist mode; stronger effect = lower value; AID 652054; P35462; hit rate 2.5% among 360,000; max response, negative = inhibition, %; in the data active = max response below about -50%; inconclusive = no clear call, values can overlap the other calls; note: % is set by controls: 0 for no effect and ±100 for the full control effect
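Cells plated overnight at 1500 cells/well, then exposed to library compounds with dopamine controls for 90 minutes at 37 degrees C. DiscoveRx reagent added for 30–60 minutes at room temperature; luminescence read, quantitative HTS format.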
DRD3 agonist: D3 dopamine receptor (human) agonism. max activation, %. AID 652048. D3R DiscoveRx beta-arrestin cells, luminescence, 90 min. hit rate 0.58% among 410,000. P35462; in the data active = max activation above about 30%; note: 0% is about no effect
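Agonist mode: compounds and dopamine controls were applied to plated cells for 90 min at 37 degrees C after an overnight attachment at 1500 cells/well. Luminescent read-out followed 30 - 60 minutes at room temperature with DiscoveRx detection reagent.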
LDHA inh: blocks human lactate dehydrogenase A. P00338. activity change, % (values are at about 110 or 230 µM). purified LDHA, NADH/diaphorase-resazurin fluorescence; stronger effect = lower value. hit rate 0.15% among 480,000. AID 1347041; in the data active = activity change below about -30%; inconclusive = mostly about -25% to -30%;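 note: plate controls were DMSO wells for no effect and wells without enzyme for full effect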
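Human LDH5 (2 nM) was incubated with 0.06 mM NADH and 0.2 mM pyruvate for 5 min at room temperature in Tris pH 7.4. Remaining NADH was coupled through diaphorase/resazurin, and resorufin fluorescence was read at 0 and 20 min.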
PI4K2A inh: inhibitors of human PI4K2A | purified PI4K2A, ADP-Glo luminescence, 1 h; stronger effect = lower value | activity change, negative = inhibition, % at 76.9 µM | hit rate 0.13% among 420,000; in the data active = activity change below about -50%; inconclusive = mostly about -30% to -49%;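 note: -100% = wells without enzyme as full effect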
Target sequence (Q9BTU6 whole entry, looked up): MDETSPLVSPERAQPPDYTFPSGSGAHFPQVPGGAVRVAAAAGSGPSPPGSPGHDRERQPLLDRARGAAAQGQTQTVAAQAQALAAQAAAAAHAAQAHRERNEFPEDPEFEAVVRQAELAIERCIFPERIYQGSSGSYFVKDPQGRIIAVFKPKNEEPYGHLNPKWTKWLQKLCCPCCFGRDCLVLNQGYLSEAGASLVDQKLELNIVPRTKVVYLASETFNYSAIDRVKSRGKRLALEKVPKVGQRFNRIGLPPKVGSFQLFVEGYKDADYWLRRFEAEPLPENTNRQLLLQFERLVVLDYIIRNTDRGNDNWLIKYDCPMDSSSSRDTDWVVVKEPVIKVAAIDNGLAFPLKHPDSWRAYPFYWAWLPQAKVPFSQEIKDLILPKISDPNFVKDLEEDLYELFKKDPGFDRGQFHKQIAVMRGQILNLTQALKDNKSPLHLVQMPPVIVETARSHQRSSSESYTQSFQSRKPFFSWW
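In this quantitative HTS, ADP production by PI4K2A was quantified luminescently after 1 h at ambient temperature; 100 microM adenosine served as plate-quality control.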
* marks the source's active call; other numbers are inactive results; ? = inconclusive; . = not tested or not shown.

SMILES	PI5P4Ka inh	DRD3 antagonist	DRD3 agonist	LDHA inh	PI4K2A inh
Cc1ccc2nc(-c3ccncc3)cc(-c3ccccc3)c2c1	.	24	57*	-8	-2
O=[N+]([O-])c1cc(Cc2ccccc2)cc(C=Nc2ccc(N3CCOCC3)cc2)c1O	-51*	-67*	-5	8	?
O=C(CC1NCCc2ccccc21)Nc1ccccc1 (stereo not given)	0	-74*	-10	-5	0
CCOC(=O)C1Nc2ccccc2C2C(O)C(O)CC12 (stereo not given)	-19	-52*	-34	10	-19
CSc1ccccc1NC(=O)C(C)Cl (stereo not given)	.	.	.	-5	.
O=C1NN(c2ccc(Cl)c(Cl)c2)C(=O)/C1=C/c1ccc(-c2ccccc2C(=O)O)o1	-58*	-16	-4	-14	?
N=C1/C(=C/c2ccc(-c3cccc(C(=O)O)c3)o2)C(=O)N=C2SC(CC(=O)N3CCOCC3)=NN12	-83*	-22	-5	-4	-6
Cc1cc(S(=O)(=O)N2CCOCC2)ccc1OCC(=O)N1CCC(C(N)=O)CC1	-2	8	-4	0	0
CCS(=O)(=O)C1=NN2C(=N)/C(=C\c3ccc(SCc4ccco4)o3)C(=O)N=C2S1	-91*	6	6	-3	-18
Clc1ccccc1Nc1nnc(-c2ccncc2)s1	?	-24	-10	-5	?
CCOc1ccccc1C(=O)N1CCN(c2cccc(Cl)c2)CC1	.	8	-19	-3	4
O=C(/C=C/c1ccccc1O)c1ccc(-c2ccccc2)cc1	.	.	.	13	.
Cc1nc2c(=O)n(C)c(=O)n(C)c2nc1Cl	8	-51*	-21	2	-22
C#CCOCCOCCOCCNc1nc(N2CCN(C(=O)Cn3cc(CC(C)O)nn3)CC2)nc(N2CCN(C(=O)[C@H](C)n3cc(CCCN=C(N)N)nn3)CC2)n1 (stereo not given in full)	-80*	-17	-25	1	-9
Cc1ccc(-c2cnc(CCC(=O)NCc3ccc(F)cc3)o2)cc1C	.	.	.	-4	.
COC(=O)/C=C1\SC(=NC(=O)c2ccc(OC)cc2)NC1=O	-1	-1	-2	-1	2
C[n+]1cc(C(O)(c2ccccc2)c2ccccc2)n2ccccc21	.	.	.	-12	2
Cc1ccc(CNCCC2=CCCCC2)cc1	.	-67*	-50	6	3
CC(CC(=O)Nc1ccc(F)c(F)c1)n1ccnc1 (stereo not given)	.	.	.	4	.
C=CCn1c(N)c(C(=O)N2CCN(C)CC2)sc1=S	.	-54*	-35	-13	-4
O=C(Nc1ccc2nc3n(c(=O)c2c1)CCCCC3)c1c(F)ccc([N+](=O)[O-])c1F	-7	-59*	-6	-5	10
CC(C)(C)S(=O)N1Cc2cc(C(=O)O)nc(-c3cccc(-c4cc5ccccc5o4)c3)c2[C@H]1CCO (stereo not given in full)	?	20	3	-32*	0
c1ccc(Cn2c(SCc3cn4cccnc4n3)nnc2-c2ccco2)cc1	-1	-2	-5	1	2
O=C(c1ccco1)N1CCN(Cc2nnc(-c3cccc(Cl)c3)o2)CC1	0	-7	37*	-6	-4
CC(=O)ON=C1C=CC(=C(C#N)c2ccccc2)C=C1	?	-105*	-26	0	-12
SMILES	PI5P4Ka inh	DRD3 antagonist	DRD3 agonist	LDHA inh	PI4K2A inh
CC(C)CNC(=S)NNC(=O)c1csc2ccccc12	.	-66*	-27	-8	7
Cc1cc(/C=C/c2c(C)cnc3ccccc23)ccc1N(C)C	.	.	.	5	.
CC(C)(CN)C12CC3CC(CC(C3)C1)C2	.	.	.	0	.
CSc1cccc(NC(=O)C2CCCCC2)c1	.	.	.	-5	.
CCCOP(=O)(c1ccc(N(C)C)cc1)C(O)c1cccnc1 (stereo not given)	.	-8	30*	-5	-2
CCCNC(=O)c1cc(C2CCCCN2S(C)(=O)=O)on1 (stereo not given)	-12	-91*	-26	-5	-7
N=C1/C(=C/c2ccc(OC(=O)c3ccco3)cc2)C(=O)N=C2SC=CN12	?	-9	5	-4	-5
O=C1COc2ccc(C(=O)COC(=O)c3ccccc3[N+](=O)[O-])cc2N1	-6	5	3	3	-2
Oc1cccc(/C=N/N(Cc2ccccc2)c2ccccc2)c1	10	9	6	3	-1
